Here are results for 14 compounds from the supplement of paper PMC10646978.

The structures appear in SMILES notation. ± gives the standard deviation.

What all share (conditions): modulator concentration 10 µM
Assay [1] has as its system RAW-Dual (murine macrophage reporter line). Kind of assay: NF-kB reporter (SEAP) activity fold change vs agonist alone; higher = enhanced NF-kB activity. The method in brief:
(§1)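 Compound reached 10 μM final in each well by pin transfer, onto RAW-Dual murine macrophage reporter cells seeded at 50 000 per well in 384-well plates. After 1 hour at 37 °C, the cells were stimulated overnight with a PRR agonist. SEAP in the supernatant was read with QUANTI-Blue at 620 nm absorbance for NF-κB, and Lucia luciferase was read with QUANTI-Luc luminescence for IRF. Each signal was turned into fold change against the mean agonist-only control on the same plate, and two replicate plates were averaged with propagated errors.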

The test system is the same in assay [2]. Briefly: IRF reporter (Lucia luciferase) activity fold change vs agonist alone; higher = enhanced IRF activity. In outline: as §1
Assay [3] has the same test system. Kind of assay: viability score (confluency relative to resting cells, overnight) (fraction); higher = more viable, active = viable (0.7 or more). The method in brief: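 RAW-Dual macrophages in 384-well plates were treated overnight with compound at 10 μM final. IncuCyte imaging recorded confluency, and IncuCyte software built two confluency masks across every imaged well. The viability score expresses confluency relative to resting cells and was judged against a cutoff, which a compound met only if both masks exceeded 70% of resting cells.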

The mark [4] stands for this setting: agonist: CpG ODN 1826 0.5 ug/mL.

`Oc1ccc(Cl)cc1-c1nc2ccccc2s1`: the NF-kB reporter turned out to be 1.01 ± 0.084 in assay [1] (setting [4]), 0.944 ± 0.087 in assay [1] (agonist: LPS 0.1 ug/mL) and 0.967 ± 0.091 in assay [1] (agonist: MPLA […]). Further, the IRF reporter was 1.09 ± 0.035 in assay [2] (agonist: 3'3'-cGAMP 10 ug/mL), 1.29 ± 0.16 in assay [2] (agonist: LPS 0.1 ug/mL) and 1.58 ± 0.23 in assay [2] (agonist: MPLA […]). In addition, in assay [3], the viability score is 1.02 (active).

Take `O=C1OC(c2ccc3ccccc3c2)=NC1=Cc1ccc(Cl)c([N+](=O)[O-])c1`: the NF-kB reporter in assay [1] (setting [4]) worked out at 0.973 ± 0.079; in assay [1] (agonist: LPS 0.1 ug/mL) it was 1.07 ± 0.067; in assay [1] (agonist: MPLA […]), 0.881 ± 0.053. For the same compound, the figures for the IRF reporter in assay [2] (agonist: 3'3'-cGAMP 10 ug/mL), in assay [2] (agonist: LPS 0.1 ug/mL) and in assay [2] (agonist: MPLA […]) were 0.976 ± 0.03, 1.53 ± 0.14 and 1.16 ± 0.2, respectively. In addition, the viability score in assay [3] was 1.01 (active).

For the compound `CC(=O)N=c1sc(S(N)(=O)=O)nn1C` [Prestw-802], the NF-kB reporter in assay [1] (setting [4]) was found to be 1.06 ± 0.11; in assay [1] (agonist: LPS 0.1 ug/mL) it was 0.991 ± 0.098; in assay [1] (agonist: MPLA […]), 1.02 ± 0.12. Moreover, the IRF reporter in assay [2] (agonist: 3'3'-cGAMP 10 ug/mL) was found to be 0.986 ± 0.031; in assay [2] (agonist: LPS 0.1 ug/mL), 1.26 ± 0.15; in assay [2] (agonist: MPLA […]) it was 1.39 ± 0.19. Also, the viability score in assay [3] was 1.03 (active).

Turning to `CSc1ccc(C(=O)O)s1`, the results for the NF-kB reporter in assay [1] (setting [4]), in assay [1] (agonist: LPS 0.1 ug/mL) and in assay [1] (agonist: MPLA […]) were 1.02 ± 0.13, 1.08 ± 0.09 and 1.03 ± 0.065, respectively. Besides, the IRF reporter is 1.01 ± 0.21 in assay [2] (agonist: 3'3'-cGAMP 10 ug/mL), 1.03 ± 0.059 in assay [2] (agonist: LPS 0.1 ug/mL) and 1.03 ± 0.15 in assay [2] (agonist: MPLA […]). For the same compound, the viability score in assay [3] is 1.01 (active).

With `CC(=NNC(=O)CSc1nc2ccccc2n1Cc1ccccc1)c1ccc(Cl)cc1`, the NF-kB reporter was 0.846 ± 0.068 in assay [1] (setting [4]), 0.923 ± 0.089 in assay [1] (agonist: LPS 0.1 ug/mL) and 1 ± 0.1 in assay [1] (agonist: MPLA […]). The IRF reporter in assay [2] (agonist: 3'3'-cGAMP 10 ug/mL) was 0.979 ± 0.046; in assay [2] (agonist: LPS 0.1 ug/mL), 1.4 ± 0.081; in assay [2] (agonist: MPLA […]), 1.36 ± 0.16. In assay [3], the viability score is 1.02 (active).

Consider `NCCCCC(=O)O.O=C1c2ccccc2C(=O)C1[N+](=O)[O-]`, for which the NF-kB reporter is 0.788 ± 0.16 in assay [1] (setting [4]), 0.975 ± 0.076 in assay [1] (agonist: LPS 0.1 ug/mL) and 0.843 ± 0.1 in assay [1] (agonist: MPLA […]). The IRF reporter in assay [2] (agonist: 3'3'-cGAMP 10 ug/mL) amounted to 0.929 ± 0.025; in assay [2] (agonist: LPS 0.1 ug/mL), 1.13 ± 0.16; in assay [2] (agonist: MPLA […]), 1.31 ± 0.13. The viability score in assay [3] was 1 (active).

Consider `O=c1oc2c3c4c(cc2cc1-c1nnc(-c2ccccc2)o1)CCCN4CCC3`, for which the NF-kB reporter in assay [1] (setting [4]) came to 1.01 ± 0.12; in assay [1] (agonist: LPS 0.1 ug/mL), 1.04 ± 0.1; in assay [1] (agonist: MPLA […]), 0.98 ± 0.058. For the same compound, the IRF reporter in assay [2] (agonist: 3'3'-cGAMP 10 ug/mL) is 1.02 ± 0.058; in assay [2] (agonist: LPS 0.1 ug/mL), 1.41 ± 0.17; in assay [2] (agonist: MPLA […]), 1.04 ± 0.069. In addition, in assay [3], the viability score was 1.01 (active).

As to `CC(=O)N1CCN=C1SCc1cccc(C(F)(F)F)c1`, the NF-kB reporter amounted to 0.767 ± 0.06 in assay [1] (setting [4]), 0.698 ± 0.059 in assay [1] (agonist: LPS 0.1 ug/mL) and 0.896 ± 0.029 in assay [1] (agonist: MPLA […]). The values for the IRF reporter in assay [2] (agonist: 3'3'-cGAMP 10 ug/mL), in assay [2] (agonist: LPS 0.1 ug/mL) and in assay [2] (agonist: MPLA […]) were 0.572 ± 0.035, 0.912 ± 0.068 and 0.88 ± 0.08, respectively. Further, in assay [3], the viability score was 0.99 (active).

Regarding `CCc1ccc(NC(=O)CSc2nc3c([nH]c4ccccc43)c(=O)n2C)cc1`, the NF-kB reporter in assay [1] (setting [4]) worked out at 0.809 ± 0.053; in assay [1] (agonist: LPS 0.1 ug/mL), 0.745 ± 0.06; in assay [1] (agonist: MPLA […]), 0.776 ± 0.061. The IRF reporter in assay [2] (agonist: 3'3'-cGAMP 10 ug/mL) worked out at 1 ± 0.08; in assay [2] (agonist: LPS 0.1 ug/mL) it was 1.13 ± 0.14; in assay [2] (agonist: MPLA […]), 1.07 ± 0.18. For the same compound, the viability score in assay [3] is 0.483 (inactive).

For the compound `O=C(Nc1cc2c(cc1Cl)OCCO2)c1cc(Cl)ccc1O`, the NF-kB reporter was 0.882 ± 0.068 in assay [1] (setting [4]), 0.902 ± 0.077 in assay [1] (agonist: LPS 0.1 ug/mL) and 0.969 ± 0.092 in assay [1] (agonist: MPLA […]). In addition, the IRF reporter in assay [2] (agonist: 3'3'-cGAMP 10 ug/mL) turned out to be 1.08 ± 0.034; in assay [2] (agonist: LPS 0.1 ug/mL), 1.26 ± 0.16; in assay [2] (agonist: MPLA […]), 1.45 ± 0.23. For the same compound, the viability score in assay [3] was 1.01 (active).

For `COc1cccc(O)c1O`, the NF-kB reporter is 1.72 ± 0.1 in assay [1] (setting [4]), 0.627 ± 0.083 in assay [1] (agonist: LPS 0.1 ug/mL) and 0.321 ± 0.013 in assay [1] (agonist: MPLA […]). Also, the figures for the IRF reporter in assay [2] (agonist: 3'3'-cGAMP 10 ug/mL), in assay [2] (agonist: LPS 0.1 ug/mL) and in assay [2] (agonist: MPLA […]) were 0.479 ± 0.022, 0.422 ± 0.03 and 0.0889 ± 0.013, respectively. Besides, in assay [3], the viability score is 0.935 (active).

Turning to `Nc1ccc(OCc2ccccc2)cc1`, the NF-kB reporter in assay [1] (setting [4]) worked out at 0.977 ± 0.16; in assay [1] (agonist: LPS 0.1 ug/mL), 1.01 ± 0.1; in assay [1] (agonist: MPLA […]), 0.995 ± 0.12. The IRF reporter is 0.635 ± 0.024 in assay [2] (agonist: 3'3'-cGAMP 10 ug/mL), 1.03 ± 0.1 in assay [2] (agonist: LPS 0.1 ug/mL) and 1.16 ± 0.17 in assay [2] (agonist: MPLA […]). In assay [3], the viability score is 1.01 (active).

Consider `Cc1occc1C(=O)Nc1ccc([N+](=O)[O-])cc1Cl`, for which the figures for the NF-kB reporter in assay [1] (setting [4]), in assay [1] (agonist: LPS 0.1 ug/mL) and in assay [1] (agonist: MPLA […]) were 0.88 ± 0.079, 0.851 ± 0.066 and 0.898 ± 0.026, respectively. Also, the IRF reporter in assay [2] (agonist: 3'3'-cGAMP 10 ug/mL) came out at 1.02 ± 0.088; in assay [2] (agonist: LPS 0.1 ug/mL), 0.931 ± 0.12; in assay [2] (agonist: MPLA […]) it was 0.874 ± 0.2. The viability score in assay [3] is 0.995 (active).

Take `CCC(NC(C)C)C(O)c1ccc(O)c(O)c1` (stereo not drawn) [Prestw-749]: the values for the NF-kB reporter in assay [1] (setting [4]), in assay [1] (agonist: LPS 0.1 ug/mL) and in assay [1] (agonist: MPLA […]) were 2.04 ± 0.12, 1.13 ± 0.092 and 1.34 ± 0.13, respectively. Moreover, the IRF reporter in assay [2] (agonist: 3'3'-cGAMP 10 ug/mL) worked out at 0.988 ± 0.039; in assay [2] (agonist: LPS 0.1 ug/mL), 0.96 ± 0.051; in assay [2] (agonist: MPLA […]), 1.08 ± 0.25. In addition, the viability score in assay [3] is 0.997 (active).
